An excerpt weighted towards active compounds, which were near 8.7% of everything screened.
JMJD2A Tudor = blocks the human JMJD2A Tudor domain. O75164. AlphaScreen JMJD2A-Tudor / H3K4me3 peptide binding. Potency, µM (top dose mostly 114 µM), for inactives: at the highest dose activity change, negative = inhibition, usual class: inhibitors. 390,000 compounds, 4.4% hits. AID 504339; note: % is set by controls: 0 for no effect and ±100 for the full control effect; nearly all actives have a fitted effect of over 50% in size
BAZ2B block = BAZ2B (human) inhibition. AlphaScreen BAZ2B-H3K14Ac peptide displacement. Potency, µM (top dose mostly 114 µM), inactives show at the highest dose activity change, negative = inhibition, hits mostly inhibitors. 360,000 compounds, 4.4% hits. AID 504333; note: % is set by controls: 0 for no effect and ±100 for the full control effect; nearly all actives have a fitted effect of over 60% in size
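In this displacement format the biotinylated H3(5-23) peptide acetylated at Lys14 serves as ligand at 50 nM, with BAZ2B at 50 nM in PBS pH 7.4 containing 0.01% Tween-20. Donor and acceptor beads are 10 ug/mL final.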
Sfp PPTase inh = Sfp phosphopantetheinyl transferase inhibition; Q9F4F7; Biochemical Sfp PPTase activity, qHTS; Potency, µM, inactives show largest response in the series, negative = inhibition, usual class: inhibitors; 310,000 compounds, 3.5% hits; AID 1490;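 note: the enzyme is Sfp with the accession as filed and its product quenches rhodamine fluorescence; 0% = enzyme reaction without inhibitor and -100% = no enzyme wells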
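Fluorescence-quenching assay with 15 nM Sfp, 5 uM rhodamine-CoA and 12.5 uM BHQ-2-labelled ybbR peptide in pH 7.6 Hepes/MgCl2 buffer. Enzyme was pre-incubated with compound for 15 min at room temperature. Rate was taken from the 30-min fluorescence change (525/598 nm).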
HP1b chromo inh = blocks HP1-beta chromodomain binding to methylated histone tails | P83916 | AlphaScreen HP1-beta / biotin-H3K9me3 peptide binding | Potency, µM (doses to about 114 µM), for inactives: at the highest dose activity change, negative = inhibition, hits mostly inhibitors | 390,000 compounds, 0.56% hits; note: nearly all actives have a fitted effect of over 70% in size
Target sequence (P83916 whole entry, looked up): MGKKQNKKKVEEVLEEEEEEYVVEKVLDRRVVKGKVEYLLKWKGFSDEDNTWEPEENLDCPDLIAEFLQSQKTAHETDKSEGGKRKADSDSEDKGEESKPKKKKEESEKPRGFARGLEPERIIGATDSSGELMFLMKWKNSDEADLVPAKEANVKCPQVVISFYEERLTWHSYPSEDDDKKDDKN
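Compound inhibition of the preformed complex between 50 nM HP1-beta and 50 nM biotinylated H3K9me3 peptide was read by AlphaScreen. Buffer was PBS pH 7.4 with 0.01% Tween-20. Incubations ran 30 min at room temperature, with 10 ug/mL donor/acceptor beads.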
G9a inh = G9a (human) methyltransferase inhibition | Q96KQ7 | G9a H3K9 monomethylation, AlphaScreen, 2 h | Potency, µM (top dose mostly 102 µM), inactives show at the highest dose activity, negative = inhibition, most hits filed as inhibitors | 350,000 compounds, 8.8% hits | AID 504332; note: % is set by controls: 0 for no effect and ±100 for the full control effect; nearly all actives have a fitted effect of over 75% in size
Target sequence (Q96KQ7 913-1193 limits assumed): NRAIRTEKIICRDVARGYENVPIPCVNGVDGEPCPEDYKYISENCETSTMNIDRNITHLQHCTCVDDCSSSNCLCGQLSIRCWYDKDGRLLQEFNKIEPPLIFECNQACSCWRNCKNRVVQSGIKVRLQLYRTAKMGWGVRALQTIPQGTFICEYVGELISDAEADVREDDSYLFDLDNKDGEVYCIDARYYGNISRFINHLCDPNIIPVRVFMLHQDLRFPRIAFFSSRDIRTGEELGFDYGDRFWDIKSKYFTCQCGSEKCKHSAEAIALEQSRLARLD
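Using a bead-based AlphaScreen, monomethylated H3K9 product from 2 h room-temperature reactions (G9a 20 nM, peptide 500 nM, SAM 20 uM) was detected with 0.5 ug/mL rabbit anti-H3K9me1 antibody.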
12-LOX inh = inhibitors of human 12S-lipoxygenase ALOX12. Potency, µM (titrated, usually from 108 µM), for inactives: top-dose activity change, negative = inhibition, actives largely listed as inhibitors. 580,000 compounds, 1.1% hits. purified 12hLO, xylenol orange hydroperoxide absorbance. AID 1671190. P18054; note: % is set by controls: 0 for no effect and ±100 for the full control effect
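Purified human 12hLO at 150 nM in 25 mM Hepes, 0.01% Triton X-100, pH 7.0, preincubated 15 min at room temperature with compound. Reaction started with 40 uM arachidonic acid, 30 min at room temperature. Hydroperoxide measured by Fe-xylenol orange, 573/405 nm absorbance ratio.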
Active calls of the source: *; u = inconclusive; x = no result shown; [ ] = another dose, or the depositor's remark. Calls come from the whole dose curve; as a rule, active = well fitted curve in the direction sought with a large enough effect; inconclusive = small, poorly fitted or top-dose-only effect, or another doubt; inactive = no such curve, though single readings can be large; an effect the other way counts as inactive or inconclusive. Potency is the fitted concentration of half-maximal effect.

SMILES	JMJD2A Tudor	BAZ2B block	Sfp PPTase inh	HP1b chromo inh	G9a inh	12-LOX inh
OCC[C@H]1C[C@@H](O)[C@H](O)[C@@]2(CCc3ccccc3CO2)O1	-6%	6%	x	50%	-11%[2.33 µM]	3%
O=C(c1ccc(S(=O)(=O)N2CCC(c3nc4ccccc4s3)CC2)cc1)N1CCCCC1	-18%	x	x	22%	x	-27%
O=C(CSC1=NS(=O)(=O)c2cc(Cl)ccc2N1)Nc1ccccc1F	-20%	5%	x	10%	10%[2.33 µM]	u
CCN1CC2([N+](=O)[O-])C=CC(=O)C([N+](=O)[O-])(C1)C2CC(=O)c1ccccc1 (centres undefined)	u	u	-1%	-6%	u	u
Cc1ccc(-n2nc3c(c2NC(=O)c2ccc(Br)o2)CSC3)c(C)c1	-13%	-8%	u	18%	40µM*	8.9µM*
N#Cc1ccc2c(c1)NC(=O)C1CCCN21 (centres undefined)	-10%	-29%	-5%	23%	14µM*	u
CC(C)CNC(=O)C1CCN(Cc2ccc(OCc3ccccc3)cc2)CC1	1.1µM*	u	-8%	u	u	u
COc1cc(NC(=O)c2ccc(F)cc2)c(OC)cc1NC(=O)CN1CCCCC1	-19%	-18%	-10%	16%	50µM*	48%
CCCCCCCCCCCCCCCC[n+]1ccc(/C=N/O)cc1	-25%	6%	32µM*	-4%	9%[59 µM]	u
O=C(c1ccc(S(=O)(=O)NCC2CCCO2)cc1)N1CCc2ccccc21 (centres undefined)	-15%	4%	8%	5%	-8%[59 µM]	300%
CCc1ccc(CNC(=O)c2cc3cn(C4CCCC4)cc3s2)cc1	x	x	x	x	x	4.5µM*
COc1ccc(N2CCN(c3ncnc4c3[nH]c3ccccc34)CC2)cc1	50µM*	u	-12%	-13%	13µM*	-6%
CN(C)c1ccc(/C=N/NC(=O)c2ccccc2Cl)cc1	-31%	-35%	8%	-7%	40µM*	-8%
CN1CCCCCC(O)c2cc(C(=O)NC3CCCCC3)ccc21 (centres undefined)	x	x	x	x	x	29%
O=C(NCC(c1ccc(F)cc1)N1CCOCC1)c1ccc(Br)o1 (centres undefined)	-20%	u	18%	20%	50µM*	u
Oc1ccccc1C1Nc2cccc3cccc(c23)N1	-19%[11.4 µM]	35µM*	22µM*	u	-118%[59 µM]	0%
CCOC(=O)C1=C(CSc2nc3c(cc2C#N)CN(C)CC3)OC(N)=C(C#N)C1c1ccccc1 (centres undefined)	-22%[11.4 µM]	u	u	-1%	50µM*	-1%
COc1ccc(C2NCCc3c2[nH]c2ccccc32)cc1CSc1nc2ccccc2s1 (centres undefined)	25µM*	45µM*	45µM*	u	8.9µM*	32µM*
CC(=O)Nc1ccc(N2CCN(Cc3ccccc3)CC2)cc1	-19%	-19%	8%	17%	-8%	x
COC(=O)c1ccc(COc2ccc3c(=O)c(Oc4ccccc4F)c(C(F)(F)F)oc3c2)cc1	x	x	x	x	x	-42%
COc1ccccc1C=NC(CO)C(O)c1ccc([N+](=O)[O-])cc1 (centres undefined)	-12%	-18%	5%	30%	x	16%
CCOc1cc(/C=C\[N+](=O)[O-])ccc1OCC(=O)N1CCOCC1	6%	0%	40µM*	9%	10µM*	7%
CC1CCC2(C1)N=C(Nc1nc3ccccc3o1)NC1=C2C(=O)CCC1 (centres undefined)	56µM*	x	x	x	x	x
Cc1ccc([S+](=O)([O-])N2CCC(c3nn(-c4ccc(F)cc4)c(=O)[nH]3)CC2)cc1	x	x	x	x	x	25%
CC1=NN(c2ccccc2)C(=O)/C1=C\c1c(C)[nH]n(-c2ccccc2)c1=O	u	-35%	5%	-10%	u	0%

Bioassay records deposited in PubChem by National Center for Advancing Translational Sciences (NCATS).
